Experiment [1] can be described thus: NS1 protein of Zika virus - qHTS assay to identify small molecule inhibitors in human HEK 293 cells (AID 1347053). Note: series mostly up to about 46 µM; nearly all actives have a fitted effect of over 55% in size. The method, boiled down:
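HEK 293 cells pretreated with compound for 1 h, then infected with ZIKV MR766 (MOI 0.5) for 24 h at 37 C. NS1 detected by TR-FRET with two anti-NS1 antibodies; normalized to uninfected (0%) and infected (100%) wells.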
Background: qHTS replaces the single test concentration by a dilution series.

The nature of experiment [2]: qHTS of pediatric cancer cell lines to identify multiple opportunities for drug repurposing: Primary screen for TC32 cells (AID 1347089). Note: nearly all actives have a fitted effect of over 60% in size. The method, boiled down:
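Luminescent CellTiter-Glo read-out of metabolically active TC32 cells after 48 h compound exposure. Primary: MIPE 11-point, 0.78 nM–46 µM; NPC 8-point, 0.59 nM–46 µM. Confirmatory: 11-point dilutions.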

A short description of experiment [3]: qHTS of pediatric cancer cell lines to identify multiple opportunities for drug repurposing: Primary screen for DAOY cells (AID 1347090). Note: nearly all actives have a fitted effect of over 55% in size. Note: potency is the fitted concentration of half-maximal effect. Put shortly: (§1)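 Eight- or eleven-point concentration series, 48 h treatment at 37 degrees C in growth media; readout CellTiter-Glo luminescence. Potency and efficacy were taken from the concentration-response curves.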
Experiment [4] can be described thus: qHTS of pediatric cancer cell lines to identify multiple opportunities for drug repurposing: Primary screen for SJ-GBM2 cells (AID 1347091). Note: potency is the fitted concentration of half-maximal effect. Put shortly:
as §1

Experiment [5] in a line: qHTS of pediatric cancer cell lines to identify multiple opportunities for drug repurposing: Primary screen for A673 cells (AID 1347092). Note: nearly all actives have a fitted effect of over 45% in size. Note: potency is the fitted concentration of half-maximal effect. Put shortly: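 A673 cells (500-1,000 cells/well in growth media) were pre-incubated 5 h at 37 degrees C, then exposed to compounds for 48 h. Viability was read as CellTiter-Glo luminescence; concentration-response curves came directly from the primary screen.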

A short description of experiment [6]: qHTS of pediatric cancer cell lines to identify multiple opportunities for drug repurposing: Primary screen for NB-EBc1 cells (AID 1347095). Note: potency is the fitted concentration of half-maximal effect. Put shortly: (§2)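 Viability was measured as metabolically active cells after 48 hours of treatment, read by CellTiter-Glo luminescence. Compounds were tested at multiple final concentrations, giving concentration-response curves.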

A short description of experiment [7]: qHTS of pediatric cancer cell lines to identify multiple opportunities for drug repurposing: Primary screen for Saos-2 cells (AID 1347097). Note: nearly all actives have a fitted effect of over 40% in size. Note: potency is the fitted concentration of half-maximal effect. Put shortly:
as §2

Experiment [8] is described as follows: qHTS of pediatric cancer cell lines to identify multiple opportunities for drug repurposing: Primary screen for SK-N-MC cells (AID 1347093). Note: potency is the fitted concentration of half-maximal effect. Put shortly: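 Metabolically active cells were quantified by ATP-dependent luminescence (CellTiter-Glo, 15 min at room temperature) following 48 h treatment. Cells had been plated at 500-1,000 per well and settled for 5 h beforehand.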

Experiment [9] in a line: qHTS of pediatric cancer cell lines to identify multiple opportunities for drug repurposing: Primary screen for BT-37 cells (AID 1347094). Note: series mostly up to about 57 µM. Put shortly:
as §2

Experiment [10] can be described thus: qHTS of pediatric cancer cell lines to identify multiple opportunities for drug repurposing: Primary screen for U-2 OS cells (AID 1347096). Note: nearly all actives have a fitted effect of over 50% in size. Put shortly:
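Cells (500-1,000/well) in growth media were settled 5 h at 37 degrees C, then given compounds for 48 h. Viability was read as CellTiter-Glo luminescence. Primary runs used MIPE at 11 points (0.78 nM-46 µM) and NPC at 8 points (0.59 nM-46 µM); follow-ups used 11 points.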

The nature of experiment [11]: qHTS of pediatric cancer cell lines to identify multiple opportunities for drug repurposing: Primary screen for NB1643 cells (AID 1347099). Note: nearly all actives have a fitted effect of over 50% in size. Note: potency is the fitted concentration of half-maximal effect. Put shortly: as §2
Experiment [12] can be described thus: qHTS of pediatric cancer cell lines to identify multiple opportunities for drug repurposing: Primary screen for SK-N-SH cells (AID 1347098). Note: nearly all actives have a fitted effect of over 65% in size. Note: potency is the fitted concentration of half-maximal effect. Put shortly: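 Cells (500-1,000/well) rested 5 h, then received compounds for 48 h; metabolically active cells were measured by CellTiter-Glo luminescence. Final concentrations spanned up to 46 µM (MIPE, 11-point) or 0.59 nM-46 µM (NPC, 8-point) in primary screens, 11-point in follow-ups.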

The target in experiment [13] is Parathyroid hormone/parathyroid hormone-related peptide receptor (Homo sapiens) (UniProt Q03431). Put plainly: qHTS for PTHR1 Agonists: Optimization Screen against the NCGC LOPAC library (AID 1347079).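 Note: GloSensor cAMP luminescence in HEK-293 GP2 cells expressing human PTHR1 with IBMX.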 The method, boiled down: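 Agonist readout: GloSensor cAMP luminescence, read after 15 min at room temperature. HEK-293-derived GP2 line carries PTHR1; compounds tested as a titration for 1 hr at 37C in presence of IBMX. M-PTH (1-15) served as control.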
Sequence of Parathyroid hormone/parathyroid hormone-related peptide receptor (Homo sapiens) (Q03431 whole entry, looked up): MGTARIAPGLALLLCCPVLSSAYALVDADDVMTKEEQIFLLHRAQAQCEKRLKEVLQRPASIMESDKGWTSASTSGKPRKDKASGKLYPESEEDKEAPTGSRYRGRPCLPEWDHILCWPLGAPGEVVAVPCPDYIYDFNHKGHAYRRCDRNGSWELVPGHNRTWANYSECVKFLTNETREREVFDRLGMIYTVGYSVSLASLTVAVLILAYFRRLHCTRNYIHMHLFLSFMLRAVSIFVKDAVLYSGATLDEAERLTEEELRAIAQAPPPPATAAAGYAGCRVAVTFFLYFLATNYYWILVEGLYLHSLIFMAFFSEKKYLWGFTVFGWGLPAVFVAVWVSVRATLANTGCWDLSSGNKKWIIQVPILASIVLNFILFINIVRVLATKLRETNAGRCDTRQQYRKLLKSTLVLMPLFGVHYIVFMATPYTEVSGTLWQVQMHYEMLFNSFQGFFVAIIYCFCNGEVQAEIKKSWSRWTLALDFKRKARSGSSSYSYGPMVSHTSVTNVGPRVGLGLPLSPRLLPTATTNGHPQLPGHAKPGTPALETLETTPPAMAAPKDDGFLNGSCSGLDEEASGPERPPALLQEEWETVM

Experiment [14] addresses T1, Tyrosine-protein phosphatase non-receptor type substrate 1 (Homo sapiens) + Leukocyte surface antigen CD47 (Homo sapiens) (UniProt P78324+Q08722). Description: CD47-SIRPalpha protein protein interaction - LANCE assay qHTS validation (AID 1347057; active = well fitted curve in the direction sought with a large enough effect in the signal ratio, with a control signal flat, not every such curve was filed as active; the % refers to the signal ratio; note: series mostly up to about 38 µM). Put shortly:
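First, His-tagged CD47 and Eu-labelled anti-His antibody met the compound for 30 min; next, site-specifically biotinylated SIRPalpha was added for 30 min; finally streptavidin-APC was added before reading the TR-FRET ratio.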
In general terms: Time-resolved FRET reads energy transfer from a long-lived donor to a nearby acceptor.

Experiment [15] has as its target T1, Tyrosine-protein phosphatase non-receptor type substrate 1 (Homo sapiens) + Leukocyte surface antigen CD47 (Homo sapiens). Put plainly: CD47-SIRPalpha protein protein interaction - HTRF assay qHTS validation (AID 1347058; active = well fitted curve in the direction sought with a large enough effect in the signal ratio, not every such curve was filed as active; the % refers to the signal ratio;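 note: recombinant soluble extracellular CD47 with His tag and biotinylated SIRPalpha domains; series mostly up to about 38 µM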). The method, boiled down: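 TR-FRET read (Ch1/Ch2 ratio) of soluble extracellular CD47 and Avi-biotinylated SIRPalpha domains in PBS pH 7.4 with 0.05% IGEPAL; 7-point compound titration. Sequential 30 min room-temperature steps; non-biotinylated SIRPalpha as control inhibitor.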

The structures appear in SMILES notation. Records with an inconclusive call do not appear. Active and inactive are the calls of the source. Unless noted, calls come from the whole dose curve; as a rule, active = well fitted curve in the direction sought with a large enough effect; inconclusive = small, poorly fitted or top-dose-only effect, or another doubt; inactive = no such curve, though single readings can be large; an effect the other way counts as inactive or inconclusive.

T1 sequence (P78324 whole entry, looked up): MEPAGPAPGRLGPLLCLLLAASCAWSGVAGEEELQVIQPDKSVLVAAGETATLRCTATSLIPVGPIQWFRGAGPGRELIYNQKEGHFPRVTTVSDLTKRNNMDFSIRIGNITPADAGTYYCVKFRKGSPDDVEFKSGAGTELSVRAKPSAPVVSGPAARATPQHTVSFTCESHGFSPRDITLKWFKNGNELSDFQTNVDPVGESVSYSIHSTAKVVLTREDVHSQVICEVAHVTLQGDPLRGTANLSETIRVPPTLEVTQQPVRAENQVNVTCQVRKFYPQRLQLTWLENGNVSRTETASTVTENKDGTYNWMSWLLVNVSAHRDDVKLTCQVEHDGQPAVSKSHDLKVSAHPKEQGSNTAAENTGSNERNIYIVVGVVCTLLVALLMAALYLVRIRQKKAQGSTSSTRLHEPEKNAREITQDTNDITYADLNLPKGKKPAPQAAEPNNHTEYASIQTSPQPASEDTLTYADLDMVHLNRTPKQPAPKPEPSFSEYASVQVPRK
T1 sequence (Q08722 whole entry, looked up): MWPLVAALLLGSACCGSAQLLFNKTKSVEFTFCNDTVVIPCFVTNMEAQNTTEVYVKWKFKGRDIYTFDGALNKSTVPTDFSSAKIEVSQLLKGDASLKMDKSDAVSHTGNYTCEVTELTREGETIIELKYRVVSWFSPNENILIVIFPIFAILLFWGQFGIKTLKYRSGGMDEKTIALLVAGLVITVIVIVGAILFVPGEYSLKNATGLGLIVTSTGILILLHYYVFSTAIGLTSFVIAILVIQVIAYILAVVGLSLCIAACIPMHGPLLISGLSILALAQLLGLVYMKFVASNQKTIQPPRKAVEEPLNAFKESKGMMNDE

In the case of `Nc1nc2ccc([N+](=O)[O-])cc2s1`, the Potency result in experiment [1], in experiment [2], in [3], in experiment [4], in experiment [5] and in experiment [6] was “inactive” throughout. The Potency result in experiment [7] was “inactive”.

As for `c1ccc(CCNc2nc(-c3ccccc3)cs2)cc1`, the Potency entry in experiment [2], in experiment [8], in experiment [9], in experiment [10] and in [11] was “inactive” each time.

As for `Cc1cc(O)c2ccccc2c1O`, the Potency entry in experiment [2] is “inactive”. Further, the Potency was 10.6 µM (active) in experiment [5], 21.1 µM (active) in experiment [8], 34.4 µM (active) in experiment [12] and 18.8 µM (active) in experiment [11].

Regarding `C=CC(=O)c1ccc(CCCCCC)cc1`, the Potency result in [13] was “inactive”.

`Cc1[nH]cnc1CN1CCc2c(c3ccccc3n2C)C1=O`: the Potency result in experiment [1], in experiment [2], in experiment [3], in experiment [4], in experiment [5] and in [8] was “inactive” in each case. Besides, the Potency result in experiment [9], in experiment [6], in experiment [10], in [7], in experiment [12] and in [11] was “inactive” each time.

Consider `C[N+]1(C)[C@@H]2CC(OC(=O)[C@H](CO)c3ccccc3)C[C@H]1[C@@H]1O[C@@H]12` (some centres undefined), for which the Potency result in experiment [1], in [2], in [3], in experiment [4], in experiment [5] and in experiment [8] was “inactive” in each case. Moreover, the Potency entry in [9], in [6], in experiment [10], in experiment [7], in experiment [12] and in experiment [11] was “inactive” each time.

For `C/C(=N\O)c1ccc(OCC(=O)N2CCCCC2)cc1`, the Potency result in experiment [1], in experiment [2], in experiment [3], in [4], in experiment [5] and in [8] was “inactive” in each case. Moreover, the Potency entry in [9], in [6], in experiment [10], in experiment [7], in experiment [12] and in experiment [11] was “inactive” each time.

Turning to `COc1ccccc1N1CCN(CCN(C(=O)c2ccc(I)cc2)c2ccccn2)CC1`, the Potency result in [13] was “inactive”.

As to `CC(C)OC(=O)c1cc(C(=O)OC(C)C)cc([N+](=O)[O-])c1`, the Potency entry in experiment [1], in experiment [2], in [3], in experiment [4], in experiment [5] and in experiment [9] was “inactive” each time. Moreover, the Potency result in experiment [6], in experiment [10], in experiment [7], in experiment [12] and in [11] was “inactive” throughout.

Regarding `O=c1[nH]c2ccccc2n1CCCN1CCN(C(c2ccccc2)c2ccccc2)CC1`, the Potency result in experiment [1], in experiment [2], in experiment [3], in experiment [6], in experiment [10] and in experiment [11] was “inactive” in each case. The Potency in experiment [12] was 24.4 µM (active).

Regarding `CCCC(=O)OC[C@@H](OC(=O)CCC)[C@@H](OC(=O)CCC)[C@H](Cn1c2nc(=O)[nH]c(=O)c-2nc2cc(C)c(C)cc21)OC(=O)CCC`, the Potency entry in experiment [1], in [2], in experiment [3], in experiment [4], in experiment [10] and in [12] was “inactive” in each case. In experiment [11], the Potency entry was “inactive”.

As for `NC(=O)C(c1ccccc1)(c1ccccc1)[C@@H]1CCN(CCc2ccc3c(c2)CCO3)C1`, the Potency result in [1], in experiment [2], in experiment [4], in experiment [5], in experiment [8] and in [9] was “inactive” throughout. The Potency result in [10], in [12] and in experiment [11] was “inactive” each time.

Consider `Oc1c(Br)cc(Br)c2cccnc12`, for which the Potency entry in experiment [2] and in experiment [10] was “inactive” throughout. The Potency is 16.8 µM (active) in [3]; 11.9 µM (active) in experiment [4]; 3.35 µM (active) in [5]; 10.6 µM (active) in [8]; 10.6 µM (active) in experiment [6]; 11.9 µM (active) in experiment [7].

For the compound `Cn1c(=O)c(-c2c(Cl)cccc2Cl)cc2cnc(Nc3ccc(N4CCOCC4)cc3)nc21`, in [14], the Potency entry is “inactive”. Moreover, the outcome in experiment [15] was inactive.

Source of the values: PubChem BioAssay (NCATS).
